Measured values published in PubChem BioAssay (NCATS).
Results filed as inconclusive are left out. Calls of active or inactive are those of the source. Unless noted, the call rests on the fitted dose curve; in most records, active means well fitted curve in the direction sought with a large enough effect; inconclusive means small, poorly fitted or top-dose-only effect, or another doubt; inactive means no such curve, though single readings can be large; an effect the other way counts as inactive or inconclusive.

Legend:
[1] = qHTS Assay for Identifying Gametocytocidal Compounds (AID 743244);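 further: on the % scale 0 is the no-effect control and ±100 the full control effect; actives lower the fluorescent signal which means gametocytes are killed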; settings: P. falciparum 3D7 stage III-V gametocytes, alamarBlue, 72 h; max response: stronger effect = lower value
Method in brief: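 Fluorescence at Ex 525/Em 598 nm, recorded 24 h after alamarBlue addition, reports residual metabolic activity of 3D7 gametocytes (stages III–V) following 72 h compound exposure at 37 °C, 5% CO2.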

[2] = P-glycoprotein substrates identified in KB-8-5-11 adenocarcinoma cell line, qHTS therapeutic library screen (AID 1346987); further: nearly all actives have a fitted effect of over 65% in size; further: potency means the concentration at half of the fitted maximal effect
Method in brief: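 KB-8-5-11: colchicine-selected sub-line of KB-3-1 over-expressing P-gp; assay medium lacked colchicine. 72 h drug exposure at 37 degree C, CellTiter-Glo.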

[3] = Primary qHTS for inhibitors of SARS-S pseudo-typed particle cell entry (AID 1479145; calls by dose curve; further: nearly all actives have a fitted effect of over 45% in size; on activity change, negative = inhibition: on the % scale 0 is the no-effect control and ±100 the full control effect)
[4] = Primary qHTS for Huh7 cytotoxicity: counterscreen for inhibitors of MERS-S pseudotyped particle cell entry (AID 1479147; calls by dose curve; further: on the % scale 0 is the no-effect control and ±100 the full control effect); settings: outcome: dose series up to 57.1 µM unless noted
[5] = Primary qHTS for inhibitors of MERS-S pseudo-typed particle cell entry (AID 1479149; calls by dose curve; further: nearly all actives have a fitted effect of over 60% in size)
[6] = Primary qHTS for Vero E6 cytotoxicity: counterscreen for inhibitors of SARS-S pseudo-typed particle cell entry (AID 1479150; calls by dose curve); settings: outcome: dose series up to 57.1 µM unless noted
[7] = Cytotoxicity counterscreen for inhibitors of SARS-CoV-2 cell entry (AID 1645845; calls by dose curve; further: nearly all actives have a fitted effect of over 50% in size)
Method in brief: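 48 h compound treatment (after 1 h preincubation), HEK293-ACE2 cells, 37 C/5% CO2; ATP luminescence endpoint; normalized to cell wells and media blanks.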

[8] = Primary qHTS to identify inhibitors of SARS-CoV-2 cell entry (AID 1645846; calls by dose curve; further: nearly all actives have a fitted effect of over 45% in size); settings: activity change, negative = inhibition: at 57.1 µM (top of the series) unless noted
Method in brief: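 HEK293-ACE2 (Expi293F, stable hACE2), 1500 cells/well, o/n 37C; cpd 23 nL pin, 1 h; MLV-PP w/ SARS-CoV-2-S (Wuhan-Hu-1, Δ19 C-term); 48 h 37C; Bright-Glo luminescence; normalized vs S-PP and bald PP.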

[9] = biological target: Glutathione peroxidase 1 (Homo sapiens) (UniProt P07203); test: Primary qHTS Assay for Inhibitors of Recombinant Selenoprotein Glutathione Peroxidase 1 (GPX1) (AID 1845191); further: nearly all actives have a fitted effect of over 65% in size
Sequence of Glutathione peroxidase 1 (Homo sapiens) (P07203 whole entry, looked up): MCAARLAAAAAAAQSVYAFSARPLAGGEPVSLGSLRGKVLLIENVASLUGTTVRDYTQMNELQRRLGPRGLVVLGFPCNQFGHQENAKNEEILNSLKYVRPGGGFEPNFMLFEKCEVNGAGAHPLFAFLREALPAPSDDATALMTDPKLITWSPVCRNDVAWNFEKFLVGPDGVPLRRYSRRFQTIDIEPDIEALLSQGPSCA
Method in brief: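 10 nM GPX1 + cpd, 30 min RT; start w/ 1 mM GSH, 0.5 mM cumene hydroperoxide, 0.5 mM NADPH, 100 nM GR, 0.01% BSA; buffer 50 mM Tris-HCl pH 7.5, 2 mM EDTA, 150 mM NaCl; Fl 340/450, 0 & 15 min.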

[10] = biological target: Phospholipid hydroperoxide glutathione peroxidase GPX4 (Homo sapiens) (UniProt P36969); test: Primary qHTS Assay for Inhibitors of Recombinant Selenoprotein Glutathione Peroxidase 4 (GPX4) (AID 1845192); further: nearly all actives have a fitted effect of over 65% in size
Sequence of Phospholipid hydroperoxide glutathione peroxidase GPX4 (Homo sapiens) (P36969 whole entry, looked up): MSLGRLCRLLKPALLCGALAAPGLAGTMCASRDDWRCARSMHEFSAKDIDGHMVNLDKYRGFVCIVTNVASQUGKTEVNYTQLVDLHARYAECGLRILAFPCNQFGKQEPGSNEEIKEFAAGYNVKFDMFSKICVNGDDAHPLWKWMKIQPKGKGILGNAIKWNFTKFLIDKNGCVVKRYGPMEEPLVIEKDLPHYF
Method in brief: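 NADPH consumption, followed by fluorescence at 340/450 nm between 0 and 15 min, reports GPX4 activity via coupled glutathione reductase (100 nM). Enzyme 200 nM was pre-exposed to compound 30 min; 0.5 mM cumene hydroperoxide and 1 mM GSH served as substrates.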

[11] = biological target: Cytochrome P450 1A2 (Homo sapiens) (UniProt P05177); test: p450-cyp1a2 (AID 410; calls by dose curve; further: potency means the concentration at half of the fitted maximal effect)
Sequence of Cytochrome P450 1A2 (Homo sapiens) (P05177 whole entry, looked up): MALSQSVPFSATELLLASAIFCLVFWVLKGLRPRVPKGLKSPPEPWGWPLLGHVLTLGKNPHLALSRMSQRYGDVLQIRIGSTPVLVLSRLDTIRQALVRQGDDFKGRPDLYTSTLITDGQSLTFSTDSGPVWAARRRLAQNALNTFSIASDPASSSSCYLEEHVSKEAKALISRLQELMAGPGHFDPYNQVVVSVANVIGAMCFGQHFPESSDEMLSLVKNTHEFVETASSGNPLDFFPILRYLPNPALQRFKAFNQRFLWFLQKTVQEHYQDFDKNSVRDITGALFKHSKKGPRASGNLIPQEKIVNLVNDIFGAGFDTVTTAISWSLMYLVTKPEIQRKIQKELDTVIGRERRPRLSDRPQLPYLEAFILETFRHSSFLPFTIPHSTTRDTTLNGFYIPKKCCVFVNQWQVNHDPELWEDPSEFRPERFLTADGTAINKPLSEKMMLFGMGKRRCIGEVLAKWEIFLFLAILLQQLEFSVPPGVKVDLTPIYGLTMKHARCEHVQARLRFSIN
Method in brief: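 Human CYP1A2 (20nM) demethylated Luciferin-ME at its Km (100uM) in 100mM KPO4. After 10 min compound preincubation, NADPH regeneration ran the reaction 60 min at room temperature. Luciferin was read by luminescence, normalized to 57 uM furafylline.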

[12] = biological target: Glucocorticoid receptor (Homo sapiens) (UniProt P04150); test: GR-GFP Redistribution (AID 450;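 active means compounds whose dose series gives a full or clear partial fitted curve of increased nuclear translocation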; further: potency means the concentration at half of the fitted maximal effect); settings: U2OS GR-GFP nuclear translocation, laser cytometry, 2 h
Sequence of Glucocorticoid receptor (Homo sapiens) (P04150 whole entry, looked up, the tested form may be a part): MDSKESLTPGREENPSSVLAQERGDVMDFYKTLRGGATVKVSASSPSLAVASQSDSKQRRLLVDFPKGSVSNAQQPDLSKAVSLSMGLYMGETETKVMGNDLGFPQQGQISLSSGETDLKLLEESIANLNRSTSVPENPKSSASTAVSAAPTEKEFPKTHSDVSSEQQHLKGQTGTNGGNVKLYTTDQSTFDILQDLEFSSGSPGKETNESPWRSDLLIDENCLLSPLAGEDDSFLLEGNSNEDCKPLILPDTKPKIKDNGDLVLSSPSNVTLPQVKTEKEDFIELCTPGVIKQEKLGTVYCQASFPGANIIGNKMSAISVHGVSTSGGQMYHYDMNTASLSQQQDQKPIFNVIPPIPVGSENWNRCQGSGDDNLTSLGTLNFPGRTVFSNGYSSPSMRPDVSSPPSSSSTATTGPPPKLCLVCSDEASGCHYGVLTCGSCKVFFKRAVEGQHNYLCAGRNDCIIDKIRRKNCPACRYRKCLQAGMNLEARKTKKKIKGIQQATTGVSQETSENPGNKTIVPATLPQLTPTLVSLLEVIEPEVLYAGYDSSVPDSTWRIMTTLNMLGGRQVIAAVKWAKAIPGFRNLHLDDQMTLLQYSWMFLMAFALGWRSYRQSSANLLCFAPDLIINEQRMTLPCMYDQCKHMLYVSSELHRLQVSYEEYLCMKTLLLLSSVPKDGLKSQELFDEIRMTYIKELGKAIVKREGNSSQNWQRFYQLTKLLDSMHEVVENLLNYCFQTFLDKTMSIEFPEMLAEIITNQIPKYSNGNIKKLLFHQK

[13] = biological target: Glucocorticoid receptor (Homo sapiens) (UniProt P04150); test: GR-EFC Redistribution (AID 451; calls by dose curve; further: potency means the concentration at half of the fitted maximal effect); settings: CHO-K1 GR-EFC translocation, beta-gal luminescence, 2 h
Method in brief: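 Translocation of GR-ED fusion to nuclear EA restores b-gal, read by luminescence after 1 h room-temperature detection. Engineered CHO-K1 biosensor cells, 1,000/well, exposed 2 h at 37 C to titrations up to 46 uM final.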

[14] = biological target: Mitogen-activated protein kinase 10 (Mus musculus) (UniProt Q61831); test: JNK3 AlphaScreen Assay (AID 530; active means well fitted curve in either direction with a large enough effect, not every such curve was filed as active;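 further: kinase came from lysate of stimulated human HepG2 cells; signal reports phosphorylation of biotinylated GST-cJun 1-79 at Ser73 with 10 µM ATP; on the % scale 0 is the no-effect control and ±100 the full control effect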)
Method in brief: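 Room-temperature AlphaScreen kinase assay; pre-activated HepG2 lysate as JNK3 source, biotin-GST-cJun(1-79) substrate, 10 uM ATP, compound 15 min preincubation.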

[15] = biological target: Cytochrome P450 2C9 (Homo sapiens) (UniProt P11712); test: qHTS Assay for Inhibitors and Substrates of Cytochrome P450 2C9 (AID 883); further: potency means the concentration at half of the fitted maximal effect; nearly all actives have a fitted effect of over 60% in size
Sequence of Cytochrome P450 2C9 (Homo sapiens) (P11712 whole entry, looked up): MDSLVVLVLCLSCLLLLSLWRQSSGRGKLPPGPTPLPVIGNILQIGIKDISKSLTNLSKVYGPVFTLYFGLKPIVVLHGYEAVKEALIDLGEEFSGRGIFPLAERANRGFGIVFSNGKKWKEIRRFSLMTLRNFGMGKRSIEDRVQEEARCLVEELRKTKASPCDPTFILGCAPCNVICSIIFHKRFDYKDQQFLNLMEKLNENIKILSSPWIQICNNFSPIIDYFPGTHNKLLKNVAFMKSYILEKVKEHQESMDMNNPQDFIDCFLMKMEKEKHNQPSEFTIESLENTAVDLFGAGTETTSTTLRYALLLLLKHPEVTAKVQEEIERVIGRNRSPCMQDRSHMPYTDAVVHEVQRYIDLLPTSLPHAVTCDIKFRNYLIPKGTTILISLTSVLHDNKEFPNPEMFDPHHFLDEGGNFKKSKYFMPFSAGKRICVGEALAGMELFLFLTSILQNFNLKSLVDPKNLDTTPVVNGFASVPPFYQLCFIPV
Method in brief: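 Turnover of Luciferin-H (100uM, KM) by 10nM human CYP2C9 was measured over 60 min at 37C with NADPH regeneration; inhibitors and some substrates reduce luminescence. Data normalized to sulphaphenazole 57uM.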

[16] = biological target: Cytochrome P450 3A4 (Homo sapiens) (UniProt P08684); test: qHTS Assay for Inhibitors and Substrates of Cytochrome P450 3A4 (AID 884); further: potency means the concentration at half of the fitted maximal effect; nearly all actives have a fitted effect of over 50% in size
Sequence of Cytochrome P450 3A4 (Homo sapiens) (P08684 whole entry, looked up): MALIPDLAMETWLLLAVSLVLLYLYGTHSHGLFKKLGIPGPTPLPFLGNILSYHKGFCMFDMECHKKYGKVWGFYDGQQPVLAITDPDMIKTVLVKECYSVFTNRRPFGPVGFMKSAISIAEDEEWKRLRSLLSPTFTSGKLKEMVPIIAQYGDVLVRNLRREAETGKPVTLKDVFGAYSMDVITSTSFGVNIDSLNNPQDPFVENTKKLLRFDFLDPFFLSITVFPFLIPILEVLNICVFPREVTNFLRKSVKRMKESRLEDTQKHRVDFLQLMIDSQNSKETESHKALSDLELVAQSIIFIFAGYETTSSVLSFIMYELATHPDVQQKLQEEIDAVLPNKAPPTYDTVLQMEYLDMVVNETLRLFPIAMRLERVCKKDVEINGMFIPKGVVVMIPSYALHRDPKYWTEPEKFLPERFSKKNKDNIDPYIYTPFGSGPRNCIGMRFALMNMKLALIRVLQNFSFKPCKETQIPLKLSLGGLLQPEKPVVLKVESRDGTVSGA
Method in brief: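 20 nM human CYP3A4 with 25 uM Luciferin-PPXE (at KM) in 200 mM KPO4, preincubated 10 min with compound; NADPH regeneration started a 60 min RT reaction. Luciferin detected by luminescence, normalized to 57 uM ketoconazole as full inhibition.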

[17] = biological target: Cytochrome P450 3A4 (Homo sapiens) (UniProt P08684); test: qHTS Assay for Activators of Cytochrome P450 3A4 (AID 885); further: nearly all actives have a fitted effect of over 65% in size
Method in brief: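 Human CYP3A4 (20 nM) with Luciferin-PPXE at 25 uM (its KM) in 200 mM KPO4; 10 min compound preincubation, then NADPH regeneration and 60 min reaction at RT. Luciferin read by luminescence; normalized to 57 uM ketoconazole full inhibition.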

[18] = biological target: Cytochrome P450 2C19 (Homo sapiens) (UniProt P33261); test: qHTS Assay for Inhibitors and Substrates of Cytochrome P450 2C19 (AID 899); further: potency means the concentration at half of the fitted maximal effect; nearly all actives have a fitted effect of over 60% in size
Sequence of Cytochrome P450 2C19 (Homo sapiens) (P33261 whole entry, looked up): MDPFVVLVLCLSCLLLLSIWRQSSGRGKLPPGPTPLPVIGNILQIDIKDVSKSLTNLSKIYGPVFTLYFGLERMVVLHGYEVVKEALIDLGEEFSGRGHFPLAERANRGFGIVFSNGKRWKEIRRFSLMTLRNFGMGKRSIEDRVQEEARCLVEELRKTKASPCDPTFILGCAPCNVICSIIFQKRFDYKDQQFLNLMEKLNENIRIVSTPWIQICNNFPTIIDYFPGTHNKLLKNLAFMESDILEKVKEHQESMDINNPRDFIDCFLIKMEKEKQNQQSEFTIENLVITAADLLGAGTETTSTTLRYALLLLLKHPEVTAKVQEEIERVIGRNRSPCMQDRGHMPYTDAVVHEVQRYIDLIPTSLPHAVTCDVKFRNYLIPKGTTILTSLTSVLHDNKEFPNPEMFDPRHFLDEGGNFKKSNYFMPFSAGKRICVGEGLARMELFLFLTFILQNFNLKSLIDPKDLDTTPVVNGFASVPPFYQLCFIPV
Method in brief: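 Reactions contain 5nM enzyme, 10uM Luciferin-H EGE (KM) and 50mM KPO4; compound preincubates 10 min at 37C, NADPH regeneration starts turnover for 60 min. Luminescence after detection reagent gives activity.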

[19] = biological target: ATP-dependent 6-phosphofructokinase (Trypanosoma brucei brucei) (UniProt O15648); test: qHTS Assay to Find Inhibitors of T. brucei phosphofructokinase: hit validation (AID 492961);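 further: luminescence reports ADP formed as PFK phosphorylates fructose-6-phosphate with ATP; on the % scale 0 is the no-effect control and ±100 the full control effect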
Method in brief: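 Measures ADP output of PFK (1.25 nM) at 0.1 mM ATP, 0.5 mM F6P, pH 8.0 TEA buffer with 5 mM MgCl2. No-enzyme wells define full inhibition; uninhibited enzyme wells define zero.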

[20] = biological target: Ubiquitin carboxyl-terminal hydrolase 1 (Homo sapiens) (UniProt O94782); test: Inhibitors of USP1/UAF1: Pilot qHTS (AID 504865);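 further: rhodamine fluorescence freed from ubiquitin-rhodamine substrate followed over time; top concentration of the series differs between compounds; on the % scale 0 is the no-effect control and ±100 the full control effect; nearly all actives have a fitted effect of over 35% in size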
Sequence of Ubiquitin carboxyl-terminal hydrolase 1 (Homo sapiens) (O94782 whole entry, looked up): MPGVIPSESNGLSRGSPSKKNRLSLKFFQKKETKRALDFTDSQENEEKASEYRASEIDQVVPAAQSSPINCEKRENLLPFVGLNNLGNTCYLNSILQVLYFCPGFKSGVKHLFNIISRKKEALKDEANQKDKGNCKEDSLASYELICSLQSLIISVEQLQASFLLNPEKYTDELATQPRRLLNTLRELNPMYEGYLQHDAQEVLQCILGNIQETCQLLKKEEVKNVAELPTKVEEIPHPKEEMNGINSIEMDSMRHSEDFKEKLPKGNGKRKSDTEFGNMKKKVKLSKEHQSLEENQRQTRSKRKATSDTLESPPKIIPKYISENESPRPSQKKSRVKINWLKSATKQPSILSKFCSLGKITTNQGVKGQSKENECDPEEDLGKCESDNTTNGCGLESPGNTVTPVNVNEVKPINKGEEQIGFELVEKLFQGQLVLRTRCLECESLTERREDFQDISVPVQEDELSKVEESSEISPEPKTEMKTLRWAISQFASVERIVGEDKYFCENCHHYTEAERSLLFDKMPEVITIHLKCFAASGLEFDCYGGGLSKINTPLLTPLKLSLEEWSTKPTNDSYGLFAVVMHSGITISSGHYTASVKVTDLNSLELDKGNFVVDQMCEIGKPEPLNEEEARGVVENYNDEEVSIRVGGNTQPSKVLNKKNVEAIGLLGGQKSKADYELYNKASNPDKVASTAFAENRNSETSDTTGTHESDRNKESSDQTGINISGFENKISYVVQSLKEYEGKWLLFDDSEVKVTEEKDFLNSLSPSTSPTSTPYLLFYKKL
Method in brief: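 1nM USP1/UAF1 + cpd, 15 min RT; start w/ Ub-Rho 150nM final; kinetic FL 480/540 nm, 6 reads q60 s. Buffer 50mM HEPES pH 7.8, 0.5mM EDTA, 1mM TCEP, 0.01% Tween-20, 0.1 mg/ml BSA.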

[21] = biological target: DNA dC->dU-editing enzyme APOBEC-3G (Homo sapiens) (UniProt Q9HC16); test: qHTS for inhibitors of Vif-A3G interactions: Validation (AID 588379); further: 0% is about no effect
Sequence of DNA dC->dU-editing enzyme APOBEC-3G (Homo sapiens) (Q9HC16 whole entry, looked up): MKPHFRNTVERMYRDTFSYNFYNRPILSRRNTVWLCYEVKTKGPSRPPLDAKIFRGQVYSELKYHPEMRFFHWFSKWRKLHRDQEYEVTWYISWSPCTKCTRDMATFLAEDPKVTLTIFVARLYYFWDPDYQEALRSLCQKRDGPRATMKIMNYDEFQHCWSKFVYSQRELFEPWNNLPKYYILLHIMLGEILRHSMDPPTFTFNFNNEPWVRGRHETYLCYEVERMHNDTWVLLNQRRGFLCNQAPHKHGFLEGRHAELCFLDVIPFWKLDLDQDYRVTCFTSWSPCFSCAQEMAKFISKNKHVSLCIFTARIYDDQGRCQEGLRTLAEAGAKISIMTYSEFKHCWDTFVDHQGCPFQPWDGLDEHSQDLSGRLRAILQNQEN
Method in brief: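 HeLa cells stably expressing Vif and A3G-eYFP, 700 cells/well, incubated overnight at 37 deg C, then exposed to compound overnight at 37 deg C. Inhibition of Vif-mediated degradation read as increased yellow fluorescence (Ex 488/Em 500-530) by laser-scanning cytometry.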

[22] = biological target: Luciferin 4-monooxygenase (Photinus pyralis) (UniProt P08659); test: Biochemical firefly luciferase enzyme assay for NPC (AID 624030);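 further: purified P. pyralis luciferase at 10 nM with luciferin and ATP substrate; 0% = DMSO and -100% = full luciferase inhibition by PTC124 control; nearly all actives have a fitted effect of over 70% in size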
Sequence of Luciferin 4-monooxygenase (Photinus pyralis) (P08659 whole entry, looked up): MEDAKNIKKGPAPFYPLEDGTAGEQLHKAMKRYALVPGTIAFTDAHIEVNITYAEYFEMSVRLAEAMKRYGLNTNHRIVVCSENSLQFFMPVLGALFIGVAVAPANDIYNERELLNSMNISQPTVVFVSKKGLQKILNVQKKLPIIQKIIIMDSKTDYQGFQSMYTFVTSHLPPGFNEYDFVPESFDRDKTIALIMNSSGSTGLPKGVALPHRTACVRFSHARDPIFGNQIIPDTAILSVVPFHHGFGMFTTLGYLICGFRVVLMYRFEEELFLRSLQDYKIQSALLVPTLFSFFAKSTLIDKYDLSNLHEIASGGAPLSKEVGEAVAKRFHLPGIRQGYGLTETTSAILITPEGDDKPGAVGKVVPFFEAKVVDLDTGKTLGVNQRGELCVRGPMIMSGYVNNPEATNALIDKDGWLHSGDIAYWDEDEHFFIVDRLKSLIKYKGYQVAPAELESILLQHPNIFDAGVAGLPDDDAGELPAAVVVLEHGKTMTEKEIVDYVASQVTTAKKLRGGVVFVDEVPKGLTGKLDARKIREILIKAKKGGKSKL
Method in brief: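 Direct inhibition of firefly luciferase enzyme (10 nM final, 50 mM Tris Acetate) assessed by luminescence within 5 minutes. Percent activity scaled between DMSO and PTC124 positive control, with concentration-effect curves classified by fit quality and response.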

[23] = S16 Schwann cell viability assay (CellTiter-Glo assay) (AID 624031);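 further: cellular ATP luminescence as a viability measure; plate controls were DMSO-treated cells for no effect and cell-free wells for full effect; nearly all actives have a fitted effect of over 70% in size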
Method in brief: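 Untransfected S16 rat Schwann cells; compound 24 h, 37 °C/5% CO2; CellTiter-Glo ATP luminescence. % activity vs no-cell wells and DMSO controls (0%); concentration-effect curves classed by r2, response magnitude, activity.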

[24] = S16 Schwann cell PMP22 intronic element firefly luciferase assay (AID 624032);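 further: plate controls were DMSO for no effect and PTC124 positive control mean for full effect; nearly all actives have a fitted effect of over 30% in size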
Method in brief: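 Luciferase reporter of PMP22 intronic-element expression in stably transfected S16 rat Schwann cells, read by ONE-Glo luminescence after 24 h compound exposure at 37 C. Activity scaled between DMSO (0%) and positive-control PTC124; concentration-effect curves quality-classified.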

[25] = P-glycoprotein substrates identified in KB-3-1 adenocarcinoma cell line, qHTS therapeutic library screen (AID 1346986); further: on the % scale 0 is the no-effect control and ±100 the full control effect; nearly all actives have a fitted effect of over 60% in size
Method in brief: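 Counter-screen: cherry-picked hits retested in the KB pair and in HEK-293 pcDNA/MDR-19 cells ± tariquidar. Primary screen used 72 h CellTiter-Glo viability in KB-3-1 and KB-8-5-11.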

[26] = Primary qHTS for inhibitors of nuclear receptor binding SET domain protein 2 (NSD2) in an isogenic RCH-ACV NSD2 p.E1099K mutant (9B) (AID 1645876); further: on the % scale 0 is the no-effect control and ±100 the full control effect; nearly all actives have a fitted effect of over 70% in size
[27] = Primary qHTS for inhibitors of nuclear receptor binding SET domain protein 2 (NSD2) in an RCH-ACV wild type WT cells (2C) (AID 1645877); further: on the % scale 0 is the no-effect control and ±100 the full control effect; nearly all actives have a fitted effect of over 70% in size
3D7 = test: qHTS profiling for inhibitors of Plasmodium falciparum proliferation (AID 504749); further: nearly all actives have a fitted effect of over 60% in size; further: potency means the concentration at half of the fitted maximal effect; settings: P. falciparum in erythrocytes, SYBR Green DNA, 72 h; series mostly up to 28.7 µM
Method in brief: (§1)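 Three-day growth assay of blood-stage parasites in erythrocytes (0.3% parasitemia, 2.5% hematocrit) at 37 C, 5% CO2, quantified by SYBR Green DNA staining after overnight detergent lysis.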

7G8 = test: as above; settings: P. falciparum in erythrocytes, SYBR Green DNA, 72 h; series mostly up to 28.7 µM
Method in brief: as §1

AS120 = test: as above; settings: P. falciparum in erythrocytes, SYBR Green DNA, 72 h; series mostly up to 28.7 µM
Method in brief: as §1

C2A = test: as above; settings: P. falciparum in erythrocytes, SYBR Green DNA, 72 h; series mostly up to 28.7 µM
Method in brief: as §1

CP191 = test: as above; settings: P. falciparum in erythrocytes, SYBR Green DNA, 72 h; series mostly up to 28.7 µM
Method in brief: as §1

CP192 = test: as above; settings: P. falciparum in erythrocytes, SYBR Green DNA, 72 h; series mostly up to 28.7 µM
Method in brief: as §1

CP237 = test: as above; settings: P. falciparum in erythrocytes, SYBR Green DNA, 72 h; series mostly up to 28.7 µM
Method in brief: as §1

CP256 = test: as above; settings: P. falciparum in erythrocytes, SYBR Green DNA, 72 h; series mostly up to 28.7 µM
Method in brief: as §1

CP262 = test: as above; settings: P. falciparum in erythrocytes, SYBR Green DNA, 72 h; series mostly up to 28.7 µM
Method in brief: as §1

CP269 = test: as above; settings: P. falciparum in erythrocytes, SYBR Green DNA, 72 h; series mostly up to 28.7 µM
Method in brief: as §1

CP297 = test: as above; settings: P. falciparum in erythrocytes, SYBR Green DNA, 72 h; series mostly up to 28.7 µM
Method in brief: as §1

CP315 = test: as above; settings: P. falciparum in erythrocytes, SYBR Green DNA, 72 h; series mostly up to 28.7 µM
Method in brief: as §1

Dd2 = test: as above; settings: P. falciparum in erythrocytes, SYBR Green DNA, 72 h; series mostly up to 28.7 µM
Method in brief: as §1

GB4 = test: as above; settings: P. falciparum in erythrocytes, SYBR Green DNA, 72 h; series mostly up to 28.7 µM
Method in brief: as §1

ICS = test: as above; settings: P. falciparum in erythrocytes, SYBR Green DNA, 72 h; series mostly up to 28.7 µM
Method in brief: as §1

JCK = test: as above; settings: P. falciparum in erythrocytes, SYBR Green DNA, 72 h; series mostly up to 28.7 µM
Method in brief: as §1

PC49 = test: as above; settings: P. falciparum in erythrocytes, SYBR Green DNA, 72 h; series mostly up to 28.7 µM
Method in brief: as §1

TAB113 = test: as above; settings: P. falciparum in erythrocytes, SYBR Green DNA, 72 h; series mostly up to 28.7 µM
Method in brief: as §1

TAB165 = test: as above; settings: P. falciparum in erythrocytes, SYBR Green DNA, 72 h; series mostly up to 28.7 µM
Method in brief: as §1

W2 = test: as above; settings: P. falciparum in erythrocytes, SYBR Green DNA, 72 h; series mostly up to 28.7 µM
Method in brief: as §1

C[C@]12CC[C@H]3[C@@H](CCC4=CC(=O)CC[C@@]43C)[C@@H]1CC[C@@H]2OC(=O)CCc1ccccc1
active: Potency [2] 10 µM
-18.9%: activity change, negative = inhibition [8]
inactive: max response [1] 3.81% | Potency [3] | outcome [4] | Potency [5] | outcome [6] | Potency [7] | Potency [9] | Potency [10]

Cc1cccc([C@H](C)c2cnc[nH]2)c1C
active: Potency [11] 0.158 µM | Potency [15] 0.199 µM | Potency [16] 0.158 µM | Potency [18] 5.01 µM | Potency (7G8) 7.94 µM | Potency (CP191) 7.08 µM | Potency (CP237) 11.2 µM | Potency (CP256) 7.08 µM | Potency (CP297) 10.7 µM | Potency (Dd2) 11.2 µM | Potency (GB4) 8.49 µM | Potency (ICS) 12.6 µM | Potency (TAB165) 4.47 µM | Potency (W2) 10.7 µM
inactive: Potency [12] > 46 µM | Potency [13] > 46 µM | outcome [14] | Potency [17] | Potency [19] | Potency [20] | Potency [21] | Potency [22] | Potency [23] | Potency [24] | Potency [25] | Potency [2] | Potency [3] | outcome [4] | Potency [5] | Potency [7] | Potency [8] | Potency [26] | Potency [27] | Potency [9] | Potency [10] | Potency (3D7) | Potency (AS120) | Potency (C2A) | Potency (CP192) | Potency (CP262) | Potency (CP269) | Potency (CP315) | Potency (JCK) | Potency (PC49) | Potency (TAB113)
